{
  "source": "PubChem BioAssay (Tox21)",
  "note": "Results filed as inconclusive are left out. Unmarked numbers belong to inactive results. The call rests on the fitted dose curve; in most records, active means well fitted inhibition curve with a large enough effect in the repeat runs; inconclusive means weak or mixed curves, or effect the other way; inactive means no such curve, though single readings can be large or run the other way. On the % scale 0 is the no-effect control and ±100 the full control effect.",
  "data": [
    {"biological_target": "Androgen receptor (Homo sapiens) (UniProt P10275)", "sequence (P10275 whole entry, looked up)": "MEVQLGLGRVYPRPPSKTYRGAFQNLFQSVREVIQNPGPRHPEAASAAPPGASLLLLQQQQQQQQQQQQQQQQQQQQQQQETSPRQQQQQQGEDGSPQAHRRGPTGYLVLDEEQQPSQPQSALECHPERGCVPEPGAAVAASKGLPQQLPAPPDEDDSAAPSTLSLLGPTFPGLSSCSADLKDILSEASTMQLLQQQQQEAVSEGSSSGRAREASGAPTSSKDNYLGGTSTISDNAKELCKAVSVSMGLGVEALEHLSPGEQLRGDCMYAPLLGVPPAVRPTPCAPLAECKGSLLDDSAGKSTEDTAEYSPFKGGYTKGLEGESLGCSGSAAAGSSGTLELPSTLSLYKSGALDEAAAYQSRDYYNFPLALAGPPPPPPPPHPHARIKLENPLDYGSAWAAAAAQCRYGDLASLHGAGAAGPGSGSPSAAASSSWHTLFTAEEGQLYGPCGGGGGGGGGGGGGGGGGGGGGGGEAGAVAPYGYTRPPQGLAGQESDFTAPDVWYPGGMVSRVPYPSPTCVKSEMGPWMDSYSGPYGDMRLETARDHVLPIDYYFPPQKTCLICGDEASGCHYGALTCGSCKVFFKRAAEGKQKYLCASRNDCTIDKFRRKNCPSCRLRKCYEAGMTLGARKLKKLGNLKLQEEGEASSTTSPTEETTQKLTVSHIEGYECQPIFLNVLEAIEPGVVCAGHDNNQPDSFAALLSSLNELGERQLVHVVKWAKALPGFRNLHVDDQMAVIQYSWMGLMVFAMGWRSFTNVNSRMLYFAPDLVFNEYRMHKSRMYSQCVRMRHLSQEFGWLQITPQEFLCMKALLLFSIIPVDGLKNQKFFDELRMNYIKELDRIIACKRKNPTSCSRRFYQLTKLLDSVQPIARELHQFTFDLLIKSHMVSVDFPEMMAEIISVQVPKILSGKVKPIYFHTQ", "assay": "qHTS assay to identify small molecule antagonists of the androgen receptor (AR) signaling pathway using the MDA cell line (AID 743042; further: nearly all actives have a fitted effect of over 55% in size)", "details": "MDA-kb2 AR-luc, MMTV luciferase, R1881 antagonist, 16 h; series mostly up to 70.3 µM; activity change, negative = inhibition: at the top concentration", "outline": "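MDA-kb2 cells (human breast carcinoma, stably carrying an MMTV-luciferase reporter responsive to AR and GR) were plated at 3,000 cells/well and preincubated 5 hr at 37C, then given compound plus R1881 agonist for 16 h. ONE-Glo luminescence was read.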", "values": [
      {"compound": "CC(C)(CO)[C@@H](O)C(=O)NCCCC(=O)O", "activity change, negative = inhibition": "14.5%"},
      {"compound": "CCOC(=O)c1cc(-c2ccccc2)nc2ccc(C)cc12", "activity change, negative = inhibition": "34%"},
      {"compound": "C[C@@H]1C[C@H]2C3C[C@H](F)C4=CC(=O)C=CC4(C)[C@@]3(F)[C@@H](O)CC2(C)[C@@]1(O)C(=O)COC(=O)C(C)(C)C", "note": "(stereo partly specified)", "activity change, negative = inhibition": "212%"},
      {"compound": "O=C(O)c1cc(N=Nc2ccc(O)c(C(=O)O)c2)ccc1O", "activity change, negative = inhibition": "3.25%"},
      {"compound": "COC(=O)[C@H]1[C@H]2C[C@@H]3c4[nH]c5cc(OC)ccc5c4CCN3C[C@H]2C[C@@H](OC(=O)/C=C/c2cc(OC)c(OC)c(OC)c2)[C@@H]1OC", "activity change, negative = inhibition": "-0.0342% [at 32.5 µM]"},
      {"compound": "O=C(O)c1c(Cl)c(Cl)c(Cl)c(Cl)c1-c1c2cc(I)c(=O)c(I)c-2oc2c(I)c(O)c(I)cc12", "activity change, negative = inhibition": "52.1%"},
      {"compound": "O=C(Nc1ccc(O)cc1)c1ccccc1O", "activity change, negative = inhibition": "52.5%"},
      {"compound": "COc1cc(C)c(/C=C/C(C)=C/C=C/C(C)=C/C(=O)O)c(C)c1C", "activity change, negative = inhibition": "8.4%"},
      {"compound": "CC(=O)OCC(=O)[C@@]1(O)[C@H](C)C[C@H]2[C@@H]3C[C@H](F)C4=CC(=O)C=C[C@]4(C)[C@H]3[C@@H](O)C[C@@]21C", "activity change, negative = inhibition": "188%"},
      {"compound": "COc1ccc(-c2noc(CC(=O)O)c2-c2ccc(OC)cc2)cc1", "activity change, negative = inhibition": "5.33%"},
      {"compound": "CC(C)CN(C[C@@H](O)[C@H](Cc1ccccc1)NC(=O)O[C@@H]1CCOC1)S(=O)(=O)c1ccc(N)cc1", "activity change, negative = inhibition": "15.8%"}
    ]}
  ]
}
